Inhibition data for 60 molecules are collected here from PubChem BioAssay AID2751 (The Scripps Research Institute Molecular Screening Center, 2010).

Each structure is given as a SMILES string. The whole screen tested about 320,000 compounds, of which about 2,200 (0.69%) were called active. The entries come from a sample that favours actives as a whole. A number with no mark means an inactive call. No stated cut-off is given here; in the data, active means inhibition above about 43%; inactive means the rest.

The target of the experiment is Prolyl endopeptidase-like (Homo sapiens) (UniProt Q4J6C6). Description: human PREPL activity-probe blockers – biochemical, fluorescence polarization, primary screen (AID 2751).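 Further: 0% = enzyme with DMSO and 100% = wells lacking enzyme.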 Conditions: recombinant PREPL, fluorescence polarization activity-based probe; at 5.96 µM; stronger effect = higher value.
Prolyl endopeptidase-like (Homo sapiens), sequence (Q4J6C6 whole entry, looked up): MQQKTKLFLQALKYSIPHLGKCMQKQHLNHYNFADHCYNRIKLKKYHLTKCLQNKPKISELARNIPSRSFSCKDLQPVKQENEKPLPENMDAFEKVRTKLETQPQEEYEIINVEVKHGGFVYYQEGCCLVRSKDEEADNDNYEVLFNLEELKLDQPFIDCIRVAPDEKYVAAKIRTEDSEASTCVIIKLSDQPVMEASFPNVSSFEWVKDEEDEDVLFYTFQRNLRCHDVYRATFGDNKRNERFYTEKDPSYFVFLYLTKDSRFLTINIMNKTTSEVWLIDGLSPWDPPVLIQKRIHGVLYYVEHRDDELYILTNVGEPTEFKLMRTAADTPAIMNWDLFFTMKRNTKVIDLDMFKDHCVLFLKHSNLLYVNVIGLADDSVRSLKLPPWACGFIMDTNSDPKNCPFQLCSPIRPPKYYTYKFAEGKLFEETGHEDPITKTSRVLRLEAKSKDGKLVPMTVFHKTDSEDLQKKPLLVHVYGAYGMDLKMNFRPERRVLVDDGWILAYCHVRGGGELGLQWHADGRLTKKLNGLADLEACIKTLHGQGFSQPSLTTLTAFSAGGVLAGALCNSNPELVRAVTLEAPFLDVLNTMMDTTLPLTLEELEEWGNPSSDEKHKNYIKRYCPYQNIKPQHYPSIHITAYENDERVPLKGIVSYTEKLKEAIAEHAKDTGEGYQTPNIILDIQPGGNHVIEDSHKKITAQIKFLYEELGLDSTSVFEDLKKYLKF
By inhibition is commonly meant the drop in the measured response relative to a control, in per cent. Regarding `O=C1NC(Cc2ccc(O)cc2)c2nc3ccc(Cl)cc3c(=O)n2-c2ccccc21` (stereo not given), the inhibition is 12.8%.

On to `O=c1oc(-c2ccccc2NS(=O)(=O)c2ccc(Cl)cc2)nc2ccccc12`, for which the inhibition is 6.42%.

On to `CN1C(=O)c2cccc3c(N)ccc(c23)C1=O`, for which the inhibition is 14.4%.

Regarding `CC1CCC2(CC1)NC(=O)N(CC(=O)c1ccc3c(c1)OCO3)C2=O` (stereo not given), the inhibition is 11.2%.

Regarding `CN(C)c1ccc(C(CNC(=O)c2ccc(F)cc2)c2c[nH]c3ccccc23)cc1` (stereo not given), the inhibition was 55.9% (active).

In the case of `CC(=O)Nc1ccc(NC(=O)C(C)OC(=O)C2CC(=O)N(CCc3ccccc3)C2)cc1` (stereo not given), the inhibition is 12.3%.

Turning to `CC(Sc1nc2c([nH]c3ccccc32)c(=O)n1C)c1ccccc1` (stereo not given), the inhibition was -0.13%.

Regarding `COc1ccc(NC(C)=O)cc1NC(=O)CN1CCN(C2c3ccccc3-c3ccccc32)CC1`, the inhibition is 43.8% (active).

Turning to `O=C1N=C(N2CCc3ccccc3C2)S/C1=C\c1ccc(O)cc1`, the inhibition was 47.4% (active).

`Cc1n[nH]c(C)c1S(=O)(=O)N1CCCC(C(=O)Nc2ccc(Br)cc2)C1` (stereo not given): the inhibition was -17.7%.

Regarding `COc1ccc2cc(C(=O)C3CCCN(C(=O)c4sc(C)nc4C)C3)ccc2c1` (stereo not given), the inhibition is 47.9% (active).

Turning to `Cc1ccc(S(=O)(=O)N2CCN=C2SCc2c(F)cccc2Cl)cc1`, the inhibition is 11.2%.

As for `CCNC(=O)N(CC)C[C@H]1N[C@@](CC)(C(=O)OC)[C@H]2C(=O)N(Cc3ccccc3)C(=O)[C@@H]12`, the inhibition was 2.12%.

With `Cc1cccnc1NC(=O)c1cccc(S(=O)(=O)N2CCN(c3ccc(F)cc3)CC2)c1`, the inhibition was -7.81%.

In the case of `COc1cc(NC(=O)COC(=O)CSc2ccc3ccccc3c2)c(C)cc1[N+](=O)[O-]`, the inhibition is 26.5%.

Take `CCn1nc(C)cc1C(=O)N1CCCC(C(=O)c2cccc(OC)c2)C1` (stereo not given): the inhibition was -1.89%.

Take `Cn1c(CCN2CCCC2)nc2cc(NS(=O)(=O)c3ccccc3)ccc21`: the inhibition is -19%.

Consider `COc1ccc(/C=C(\NC(=O)c2ccc(OCC(C)C)cc2)C(=O)OCc2ccco2)cc1`, for which the inhibition is -0.54%.

Take `Cc1ccc(NS(=O)(=O)c2ccc(N/N=C/c3ccccc3OCC(=O)O)c([N+](=O)[O-])c2)c(C)c1`: the inhibition is 49.9% (active).

`C=CC(=O)OCCOCCOCCOCCOC(=O)C=C`: the inhibition is -0.81%.

`O=C(NNc1c2ccccc2nc2ccccc12)c1cc2ccccc2cc1O`: the inhibition is 68.7% (active).

Consider `O=C(c1cc(C(=O)N2CCN(c3ccc(F)cc3)CC2)cc([N+](=O)[O-])c1)N1CCN(c2ccc(F)cc2)CC1`, for which the inhibition is 43.4% (active).

As for `C[N+](C)(CCCCCC[N+](C)(C)CCCN1C(=O)c2cccc3cccc(c23)C1=O)CCCN1C(=O)c2cccc3cccc(c23)C1=O`, the inhibition is 47.7% (active).

In the case of `COC(=O)C1CCN(C(=O)c2cc(=O)[nH]c3ccccc23)CC1`, the inhibition is -5.95%.

With `NC1=NC[C@@H](Cc2ccc(O)cc2)N1CC1CCCCC1`, the inhibition is 9.91%.

For the molecule `O=C(NCc1ccccn1)c1ccc2nc(-c3ccco3)c(-c3ccco3)nc2c1`, the inhibition is 46.4% (active).

On to `C=CCNC(=O)c1sc(SC)cc1-c1ccc(Cl)cc1`, for which the inhibition was 1.62%.

As for `COc1cc(C)cc(CN2CCC(Cc3ccccc3)CC2)c1O`, the inhibition was -5.3%.

Take `CCOc1ccc(N2C(=O)/C(=C/c3ccc(C)o3)N(C)C2=S)cc1`: the inhibition is 6.35%.

As to `O=C(CN1C(=O)NC2(CCCCC2)C1=O)NCCc1c[nH]c2ccccc12`, the inhibition is 6.75%.

For the molecule `COc1ccc(CCNC(=O)CN(c2ccccc2)S(C)(=O)=O)cc1`, the inhibition was 11.1%.

`CCCc1cc(=S)n2c([nH]c3ccccc32)c1C#N`: the inhibition is 16%.

As for `Cc1cc(OC(C)C(=O)NC2CC(C)(C)NC(C)(C)C2)c2c(C)cc(=O)oc2c1` (stereo not given), the inhibition is 2.31%.

`CC1=CC(C)(C)NC(=S)N1c1ccccc1`: the inhibition was 0.44%.

`CCN(C(=O)COC(=O)C1CCN(S(=O)(=O)c2ccc(C)c(C)c2)CC1)C1CCS(=O)(=O)C1` (stereo not given): the inhibition is 16.8%.

In the case of `CCC/C(C)=N\Nc1nc2c(c(=O)n(C)c(=O)n2C)n1C`, the inhibition was 11.5%.

As to `COc1ccc(C(=O)COC(=O)c2ccc([N+](=O)[O-])s2)cc1OC`, the inhibition was 34.6%.

On to `CCC(=C/c1sc2ccc3ccccc3c2[n+]1C)/C=C1\Sc2ccc3ccccc3c2N1C`, for which the inhibition was 90.7% (active).

With `CCc1nc2ccc(C(=O)N3CCN(c4cccc(Cl)c4)CC3)cc2nc1CC`, the inhibition is -11.3%.

Consider `C[C@H](NC(=O)c1ccccc1Cl)C(=O)OCC(=O)N1CCN(c2ccccc2)CC1`, for which the inhibition was 13.3%.

For `CCn1nc(C(=O)NNS(=O)(=O)c2cc(/C=C/C(=O)O)cc(OC)c2OC)c2ccccc2c1=O`, the inhibition was 1.44%.

For the molecule `CCN1C(=O)c2cccc3c(N)ccc1c23`, the inhibition is 45.6% (active).

For `Cc1ccccc1OCC(=O)Nc1ccc2c(c1)ncn2C`, the inhibition is 8.18%.

For `O=C(CSc1ncnc2sccc12)N1CCN(C(=O)c2cccs2)CC1`, the inhibition is 6.26%.

With `COc1ccc(-c2cc(C(=O)Nc3ccccc3O)c3ccccc3n2)cc1`, the inhibition is 15.1%.

Turning to `C=CCOc1ccc(/C=C/C(=O)OCC(=O)NC(C)c2ccc(F)cc2)cc1` (stereo not given), the inhibition was 5.51%.

With `CC[C@H]1CN2CCc3cc(OC)c(OC)cc3[C@@H]2C[C@@H]1C[C@H]1NCCc2cc(OC)c(OC)cc21`, the inhibition is 17.4%.

On to `COc1ccccc1CNC(=O)CSc1nc(=O)n(Cc2ccncc2)c2c1CCC2`, for which the inhibition is 2.55%.

Turning to `CC(C)n1c(CN2CCN(Cc3ccccc3)CC2)nc2ccccc21`, the inhibition was -13.9%.

`CCN(C[C@H]1N[C@@](CC)(C(=O)OC)[C@H]2C(=O)N(Cc3ccccc3)C(=O)[C@@H]12)S(=O)(=O)c1ccccc1`: the inhibition was 16.9%.

For `CCN1C(=O)c2cccc3c(S(=O)(=O)Nc4ccccc4O)ccc1c23`, the inhibition is 4.31%.

Take `O=C(c1cccc(C(=O)N2CCN(c3ccc(F)cc3)CC2)c1)N1CCN(c2ccc(F)cc2)CC1`: the inhibition is 62.3% (active).

Consider `Oc1ccc2ccccc2c1N=Nc1nccs1`, for which the inhibition is 50.7% (active).

Regarding `O=C(c1ccccc1Oc1ccccc1)N1CCN(c2ccc(F)cc2)CC1`, the inhibition is -29.3%.

For `CCN1C(=O)/C(=C\N2CCN(c3cccc(Cl)c3)CC2)SC1=S`, the inhibition was 23.1%.

In the case of `CCOC(=O)c1cc(C#N)c(N2CCCCC2)nc1-c1ccccc1`, the inhibition was -11.5%.

Regarding `Cc1ccc(C(C)NC(=O)Cn2nc(C)c([N+](=O)[O-])c2C)cc1` (stereo not given), the inhibition was 11.6%.

As for `Cc1ccc(S(=O)(=O)c2nc(-c3cccs3)oc2NCc2cccnc2)cc1`, the inhibition was 8.75%.

As for `Cc1ccc(OCC(=O)Nc2ccc(N3CCN(C(=O)c4ccco4)CC3)cc2)c(C)c1`, the inhibition is 55% (active).

On to `COc1ccccc1-c1n[nH]c2c1[C@H](C)CC[C@H]2C(C)C`, for which the inhibition was -22.4%.
